This note sets out measurements from ChEMBL document CHEMBL4513216, “Probing the Open Global Health Chemical Diversity Library for Multistage-Active Starting Points for Next-Generation Antimalarials” (ACS Infect Dis, 2020).

In all, about 69,000 compounds went through this assay and about 8,600 (12%) showed an effect of 50% or more. The list comes from a sample in which strong results are over-represented; it also holds similar structures and randomly drawn compounds.

The test system of this test is Plasmodium berghei. The test can be described thus: Screen against P. berghei liver stage (PbLuc), transformed with Luciferase, at 10uM. The note with it: tested at 10 uM. The format is functional, HepG2.
Take `Cc1cccc(CN2C[C@@H](C)[C@@]3(CCN(CC(=O)N(C)C)C3=O)C2)c1`: the INHIBITION is 2.58%.

Take `Cc1ccc(S(=O)(=O)Nc2ccc(-n3cccc3C(=O)O)c(C)c2)cc1`: the INHIBITION came out at 56%. Then `Cc1cccc(OCc2ccc(C(=O)N3N=CCC3(O)C(F)(F)F)o2)c1` (stereo not given), with 69.2%; and `OCCNc1cc(N2CCN(Cc3ccccc3)C(CCO)C2)ncn1` (stereo not given), with -11.8%; and `Cc1cc(CN2C[C@@H]3COC[C@H](C(=O)N4CCCCO4)[C@@H]3C2)no1`, with 21.8%.

On to `CC[C@@H]1N(CC2CCC2)CCC[C@]12CCC(=O)N2Cc1ccncc1`, for which the INHIBITION was -8.51%. Then `CNC(=O)C1(Cc2cc(C(C)C)no2)CCN(Cc2ccccn2)C1` (stereo not given), with 11.9%; and `Cc1nn(C)c2ncc(CNCCc3ccccn3)cc12`, with 39.7%; and `CCN1C(=O)C(c2ccccc2)CC12CCN(Cc1cccnc1)CC2` (stereo not given), with -4.82%.

As for `COc1c[nH]c(C(=O)N2CCN(c3cccc(Cl)c3)CC2)cc1=O`, the INHIBITION was 38.8%.

As for `Cc1cnn(CC2CCCCN2C(=O)c2cc(Cl)c[nH]2)c1` (stereo not given), the INHIBITION is on record as 40.3%. With `CC(=O)N1CCC(C(=O)NCc2cc[nH]n2)(c2ccccc2)CC1` the figure was -11.9%; with `O=C(NCc1ccc(Cl)s1)NCc1nnc2n1CCCCC2`, -10.6%.

Regarding `COc1ccc(N2CCN(C(=O)c3cc(=O)c(OC)c[nH]3)CC2)cc1`, the INHIBITION amounted to -13.8%. Then `Cc1nc(CN2CCCN(CCCc3ccccc3)CC2)no1`, with -34.8%; and `CS(=O)(=O)CCCN1CCN(C(C#N)c2ccccc2)CC1` (stereo not given), with 21.2%; and `CN(C)Cc1csc(-c2nccn2Cc2ccsc2)c1`, with 66.1%. With `CCCOCCN1CCN(c2ncnc3[nH]ccc23)CC1` the figure was -24%. Then `CN(C)c1ccc(C2CCN(c3cnccn3)CC2)nc1`, with 1.93%; and `OC1CCN(c2ccc(CNc3nc4ccccc4o3)cc2F)CC1`, with -37.7%; and `CN(CCc1ccccn1)C(=O)Cn1cc(-c2ccccc2)nn1`, with 6.23%. Turning to `CO[C@H]1CN(C(=O)c2ccccn2)[C@@H]2CCCO[C@H]12`, the INHIBITION came out at 36.4%. As for `Cn1nccc1C(=O)N1C[C@@H]2CC[C@H](Oc3cccc(F)c3)[C@@H]2C1`, the INHIBITION came out at 25.6%.

In the case of `O=C(NC1CCCC1)c1cc(Cn2cnc3ccccc32)on1`, the INHIBITION is recorded as 5.8%. Then `CNC(=O)c1cc2c(nc1N(C)C)CCN(c1ncc(C)cn1)CC2`, with 57.5%; and `Cc1c(C(=O)N2CCCC(n3cncn3)C2)cnn1C` (stereo not given), with 1.75%. With `Cc1cc(CN2C[C@@H]3COC[C@@H](C(=O)N4CCCCO4)[C@@H]3C2)no1` the figure was 34.6%; with `O=C(c1ccc[nH]1)N1CCc2nnc(Cn3cccn3)n2CC1`, 43.4%. In the case of `CCCN1CCN(Cc2cc(Cl)cc(Cl)c2)[C@H]2CS(=O)(=O)C[C@H]21`, the INHIBITION amounted to 50.5%. With `Cn1cc(C2=CCN(CCCC(=O)Nc3ccc(C#N)cc3)CC2)cn1` the figure was 50.4%. With `Cc1noc2ncc(C(=O)N3CCCC(n4ccnc4C)C3)cc12` (stereo not given) the figure was 32.3%.

For the compound `CC(=O)NCCCC(=O)NC(C)c1nnc2n1CCC2` (stereo not given), the INHIBITION is 1.75%. With `CCS(=O)(=O)N1C[C@@H](OCc2ccccn2)[C@@H]2OCCC[C@@H]21` the figure was 16.6%; with `Cc1csc(C2CCCCN2C(=O)c2c[nH]c(C)n2)n1` (stereo not given), 1.75%; with `COc1nn(C)c2c1CCCN(S(=O)(=O)c1cccc(F)c1)C2`, -31.3%. As to `COc1ccc(-n2ccc(C(=O)NCCN3CCCCCC3)n2)cc1`, the INHIBITION is listed as 51.1%. Then `COCc1cncc2c1CCN(C(=O)c1cccc(C#N)c1)C2`, with 14.9%; and `Cc1nc(CN2C[C@@H](CN3CCOCC3)[C@@H](CO)C2)c2ccccn12`, with 63.7%; and `c1cncc(CNCc2cccs2)c1`, with 6.26%. Then `CN(C)C(=O)N[C@@H]1CN(C2CCOCC2)[C@@H]2CCCO[C@@H]21`, with 20.1%; and `Cc1nn(CCO)c(C)c1CNC1CCOc2ccccc21` (stereo not given), with 13%; and `CC(C)c1nnsc1CNC(=O)C1CCN(C(=O)C2CCC2)CC1`, with 44.6%. As to `Cc1ccc(C2(O)CCN(C(=O)c3ccc(S(N)(=O)=O)cc3)CC2)nc1`, the INHIBITION was found to be 38%. Then `O=C(NC1CCCc2nc(N3CCOCC3)ncc21)C1CCCCC1` (stereo not given), with 17.1%; and `O=C1[C@H]2CN(C3CCOCC3)C[C@H]2CN1Cc1cccnc1`, with 92%. For the compound `CCc1n[nH]c(C2CN(C(=O)Cn3ccccc3=O)CCO2)n1` (stereo not given), the INHIBITION came to 53%. With `CCc1c(C(=O)N2CCNC(=O)C2)cnn1C(C)(C)C` the figure was 3.73%.

With `O=C(c1cccc(-c2ccc(F)cc2)c1)N1CCC2(CC1)[C@H](O)C[C@@H]2O`, the INHIBITION is -8.47%. Regarding `N#CCCN(Cc1cccnc1)C(=O)c1ccc(OCC2CC2)cc1`, the INHIBITION is -92.2%. `C[C@@H]1CC[C@@H](C)N1C(=O)c1cc(COc2ccccc2)[nH]n1`: the INHIBITION is reported as 36.7%. With `O=C(NC1CCC1)[C@@H]1C[C@@H]2CCN(Cc3cccs3)C[C@@H]2O1` the figure was 50%. With `COC(=O)[C@H](C)NC(=O)c1nc(C2CC2)n(-c2ccccc2Cl)n1` the figure was -20.8%; with `O=C(c1cnco1)N1CCCC(Cc2nccs2)C1` (stereo not given), 26.9%; with `Cc1cnn(CC2CN(Cc3noc(C4CC4)n3)CCO2)c1` (stereo not given), -12.2%. With `Cc1occc1C(=O)N1CCC(C(O)c2ccc(F)cc2)CC1` (stereo not given) the figure was -85.6%; with `CN1CCN(c2cc(CNC(=O)c3cnccn3)ccn2)CC1`, 35.3%. As for `O=c1c(NCCOCCO)c(N2CCN(c3ccccc3)CC2)c1=O`, the INHIBITION amounted to 6.34%.

For `O=C(O)c1cc(-c2ccc3c(c2)OCO3)cc(S(=O)(=O)NC2CC2)c1`, the INHIBITION amounted to 8.74%.

Regarding `CCc1[nH]c2ccc(CNC(=O)c3cnc(N)nc3C)cc2c1C`, the INHIBITION turned out to be 36.5%. In the case of `COCCO[C@H]1CCN(Cc2cccnc2)[C@H]1Cc1cccnc1`, the INHIBITION is recorded as -31%. With `OCCC1CN(c2nc(-c3ccncc3)nc3c2CCNCC3)CCO1` (stereo not given) the figure was 11.8%; with `C[C@H](O)CNc1cc(-c2ccncc2)ncn1`, 54.5%. Then `CSCC(=O)N(C)Cc1cnn(-c2ccc(F)cc2)c1`, with 13%.

Turning to `Cc1nc(C)c(C(=O)N2CCCC(c3cnccn3)C2)s1` (stereo not given), the INHIBITION was 11.1%. Take `CN(C)Cc1nn(C)c2c1CCN(C(=O)CC1CC1)C2`: the INHIBITION stood at -4.99%. With `C[C@@H]1CN(C(=O)c2ccccc2F)C[C@]12CCN(CCN(C)C)C2=O` the figure was 11.2%. Then `O=C(NCC1CC1)C1=NOC2(CCN(Cc3ccc4c(c3)OCO4)C2)C1` (stereo not given), with 6.38%. Then `O=C(NCc1nn(-c2ccccc2)c2c1CCC2)NC1CCOCC1`, with -6.11%; and `O=C1CCCC2=Nc3nonc3NC(c3cc(Cl)ccc3F)C12` (stereo not given), with 76.8%.

On to `CNC(=O)[C@@H]1C[C@@H](N)CN1Cc1ccc2cccc(OC)c2n1`, for which the INHIBITION amounted to 55.5%. For `COCC(=O)N1CCCn2c(CN3CCCCC3)nnc2C1`, the INHIBITION is listed as 20.1%. With `CC(C(=O)NCCN1CCN(C)CC1)n1cncn1` (stereo not given) the figure was 34.7%. Turning to `CCc1cc(NC2CCS(=O)(=O)CC2)nc(N2CCCCC2)n1`, the INHIBITION is on record as 23.3%. With `COc1cccc(N2CCC(CNc3cc(C)nc4ncnn34)C2)c1` (stereo not given) the figure was 65.5%; with `Cn1cc(C(=O)N[C@H]2CN(Cc3nccs3)[C@@H]3CCCO[C@H]23)cn1`, -8.94%.

With `COCc1cc(N2CCOC(c3ccc(F)cc3)C2)ncn1` (stereo not given), the INHIBITION was determined as 38.3%. With `O=C1COc2cc(C(=O)NS(=O)(=O)c3ccc(F)cc3F)ccc2N1` the figure was 33.3%; with `CC(C)c1nccn1C1CCCN(C(=O)CCc2cnn(C)c2)C1` (stereo not given), 33.3%. With `CN(C)CC1CN(Cc2cccc(C#N)c2)Cc2nccn2C1` (stereo not given) the figure was -62.8%; with `O=C1COc2ccc(C(=O)NS(=O)(=O)c3ccccc3F)cc2N1`, 14.1%. For the compound `CCc1[nH]nc(NC(=O)c2ccc(Cl)cn2)c1C`, the INHIBITION was -61.3%. Then `O=C(NCCn1ccnc1)N1CCCC1c1ccncc1` (stereo not given), with 31.9%; and `COC(=O)c1cnc2c(c(C)nn2C)c1OC`, with 66.8%. Then `COCC(=O)N1CC(c2ccnc(Nc3ccc(C)cn3)n2)C1`, with 6.32%; and `COc1ccc(-c2cc3cccn(CC(=O)N4CCOCC4)c-3n2)cc1`, with -23.4%.

Consider `CC(C)c1ncncc1C(=O)NCCN1CCCCC1C` (stereo not given), for which the INHIBITION is 36.9%. Then `O=C(N[C@@H]1CCC[C@@H](n2ccnc2)[C@@H]1O)c1ccc2c(c1)CCCC2`, with 38.2%; and `Cc1ccc(C(=O)N2CCC3(CC(N(C)c4ccncn4)C3)C2)cn1` (stereo not given), with 41.2%. With `CC(C)(N)c1cn(C2CCN(C3CCSCC3)CC2)nn1` the figure was -7.77%; with `O=C1CSC(c2ccsc2)c2sccc2N1` (stereo not given), 20.5%. Then `Cc1noc(C)c1-c1cccc(C2CN(CC(=O)N(C)C)CCO2)n1` (stereo not given), with 24.35%; and `CC(=O)N(CCc1nc(-c2cc(C(N)=O)oc2C)cs1)C(C)C`, with 74%; and `CNC(=O)C1CN(C(=O)c2ccccc2)Cc2cn(C)nc21` (stereo not given), with 18.9%. For `CNc1cc(C2CN(C(=O)c3ccn(C)n3)CCO2)nc(C)n1` (stereo not given), the INHIBITION was -29%. With `CC(C)NC(=O)N1CC(=O)c2sc(NC3CCCCC3)nc2C1` the figure was -16.7%. Consider `COc1ccc(C(=O)N(c2ccc(OC)c(F)c2)C(C)C)cn1`, for which the INHIBITION was 75.2%. Then `CN(C)C(=O)CN1C[C@H]2CC[C@@H](C1)N(Cc1c(F)cccc1Cl)C2`, with 29.8%; and `O=C(c1ccco1)N1CCO[C@@H]2CNC[C@@H]21`, with 22.2%; and `COCCN1CCN(Cc2ccc(Cl)cc2)[C@H]2CS(=O)(=O)C[C@H]21`, with 52.1%.

Regarding `Cc1ccccc1N1CC2(CCN(S(=O)(=O)c3cccs3)C2)CC1=O` (stereo not given), the INHIBITION was found to be 35.7%. With `CCS(=O)(=O)Nc1cnn(Cc2cccc(C)c2)c1` the figure was -2.64%; with `Cc1nc(CN(C)Cc2nc(-c3sccc3C)oc2C)no1`, 56.3%; with `CCc1nccn1C1CCCN(C(=O)c2ccn(C)c(=O)c2)C1` (stereo not given), 2.9%. Take `Cc1ccc(-c2ccccc2CC2CNCCNC2=O)c(C)c1` (stereo not given): the INHIBITION turned out to be 33%. With `COCC(=O)N1CCc2nc(NC(C)C)nc(NC(C)C)c2CC1` the figure was 48.4%; with `CCCN1CCc2nc(N3CCOCC3)nc(NC(C)C)c2C1`, 69.3%; with `O=C(NCC1CCS(=O)(=O)C1)c1ccc(NC(=O)c2ccco2)cc1` (stereo not given), 18.6%. Then `CCn1cc(Br)c(C(=O)NCc2ccc(F)cc2)n1`, with -34%.

For the compound `Cc1occc1CNC(=O)C1(C)CCCN(C(=O)c2ccccc2)C1` (stereo not given), the INHIBITION was determined as 58.3%.

Take `CN1CC(=O)N(c2ccsc2)CC12CCN(C(=O)c1cccn1C)C2` (stereo not given): the INHIBITION is listed as 19.4%.
